A short description of test [1]: qHTS Assay for Lipid Storage Modulators (AID 1519; calls by dose curve; for activity change, negative = inhibition: % is set by controls: 0 for no effect and ±100 for the full control effect). The note with it: Drosophila S3 cells, BODIPY lipid droplet/cell ratio, laser cytometry, cells loaded with oleic acid. The method in brief: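 Cells seeded at 5,000 per well were treated with compounds over a concentration series and loaded with oleic acid (400 uM, as added). Lipid droplet fluorescence (488 nm excitation, 500-530 nm channel) was read by laser-scanning cytometry and normalized to 20 uM Triacsin C.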

Test [2] concerns the target DNA repair nuclease/redox regulator APEX1 (Homo sapiens) (UniProt P27695). Nature of the test: qHTS Validation Assay for Inhibitors of the Human Apurinic/apyrimidinic Endonuclease 1 (APE1) (AID 1705;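 note: TAMRA fluorescence gain over two minutes as APE1 cuts a quenched THF abasic duplex; % is set by controls: 0 for no effect and ±100 for the full control effect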). The essentials: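 Substrate: 50 nM final fluorophore/quencher THF-abasic duplex. Enzyme preincubated with compounds 15 min, RT. Progress derived from fluorescence difference, third minus first kinetic read.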
(In general: Quantitative high-throughput screening tests each substance at several concentrations.)

For test [3], the target named is Endonuclease 4 (Escherichia coli (strain K12)) (UniProt P0A6C1). Briefly: Counterscreen for APE1 Inhibitors: qHTS Validation Assay for Inhibitors of Endonuclease IV (AID 1708). Note: % is set by controls: 0 for no effect and ±100 for the full control effect. The essentials: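 qHTS concentration-response format; LOPAC1280 tested under APE1-screen conditions. 2 nM enzyme, 15 min compound preincubation at RT, then 50 nM TAMRA/BHQ-2 abasic substrate; kinetic fluorescence read, three reads at 60 s intervals.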
On the technique in general: Counterscreens check selectivity or assay interference.

A short description of test [4]: qHTS for differential inhibitors of proliferation of Plasmodium falciparum line 7G8 (AID 1815).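 For activity change, negative = inhibition: plate controls were vehicle wells for no effect and reference inhibitor wells for full effect.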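 Note: parasite growth measured after three days of incubation.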 Note: potency is the fitted concentration of half-maximal effect.
A short description of test [5]: qHTS for differential inhibitors of proliferation of Plasmodium falciparum line GB4 (AID 1816).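 For activity change, negative = inhibition: 0% = vehicle DMSO and -100% = reference inhibitor.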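 Note: parasite growth measured after 72 h incubation.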 Note: potency is the fitted concentration of half-maximal effect. The note with it: Potency: Plasmodium falciparum GB4 proliferation inhibition.
Test [6] in a line: qHTS for differential inhibitors of proliferation of Plasmodium falciparum line 3D7 (AID 1876). Note: potency is the fitted concentration of half-maximal effect.
The nature of test [7]: qHTS for differential inhibitors of proliferation of Plasmodium falciparum line D10 (AID 1877).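 For activity change, negative = inhibition: plate controls were vehicle wells for no effect and reference inhibitor wells for full effect.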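 Note: parasites grown with compound for 72 h before DNA staining.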 Note: potency is the fitted concentration of half-maximal effect.
A short description of test [8]: qHTS for differential inhibitors of proliferation of Plasmodium falciparum line W2 (AID 1883).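 For activity change, negative = inhibition: 0% = vehicle wells and -100% = control inhibitor wells.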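 Note: parasites grown with compound for 72 h before lysis and staining.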 Note: potency is the fitted concentration of half-maximal effect. The note with it: Potency: Plasmodium falciparum W2 proliferation inhibition.
Test [9] can be described thus: qHTS for differential inhibitors of proliferation of Plasmodium falciparum line HB3 (AID 1886).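 For activity change, negative = inhibition: plate controls were vehicle for no effect and reference inhibitor for full effect.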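 Note: parasites grown with compound for 72 h before SYBR Green readout.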 Note: potency is the fitted concentration of half-maximal effect. To be noted: Potency: Plasmodium falciparum HB3 proliferation inhibition.
For test [10], the target named is ATP-dependent DNA helicase Q1 (Homo sapiens) (UniProt P46063). Briefly: qHTS Validation Assay for Inhibitors of RecQ-Like Dna Helicase 1 (RECQ1) (AID 2353).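 Note: plate controls were DMSO vehicle for no effect and enzyme-free control for full effect.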 The essentials: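 50 nM RECQ1T1 preincubated 15 min with compound in Tris pH 8.0 buffer with MgCl2, DTT, Tween-20 and 2.5 ug/ml poly(dI-dC); started with 200 nM TAMRA/BHQ-2 forked duplex and 2 mM ATP. Unwinding read as fluorescence (525/598 nm), two reads 2 h apart.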
ATP-dependent DNA helicase Q1 (Homo sapiens), sequence (P46063 whole entry, looked up): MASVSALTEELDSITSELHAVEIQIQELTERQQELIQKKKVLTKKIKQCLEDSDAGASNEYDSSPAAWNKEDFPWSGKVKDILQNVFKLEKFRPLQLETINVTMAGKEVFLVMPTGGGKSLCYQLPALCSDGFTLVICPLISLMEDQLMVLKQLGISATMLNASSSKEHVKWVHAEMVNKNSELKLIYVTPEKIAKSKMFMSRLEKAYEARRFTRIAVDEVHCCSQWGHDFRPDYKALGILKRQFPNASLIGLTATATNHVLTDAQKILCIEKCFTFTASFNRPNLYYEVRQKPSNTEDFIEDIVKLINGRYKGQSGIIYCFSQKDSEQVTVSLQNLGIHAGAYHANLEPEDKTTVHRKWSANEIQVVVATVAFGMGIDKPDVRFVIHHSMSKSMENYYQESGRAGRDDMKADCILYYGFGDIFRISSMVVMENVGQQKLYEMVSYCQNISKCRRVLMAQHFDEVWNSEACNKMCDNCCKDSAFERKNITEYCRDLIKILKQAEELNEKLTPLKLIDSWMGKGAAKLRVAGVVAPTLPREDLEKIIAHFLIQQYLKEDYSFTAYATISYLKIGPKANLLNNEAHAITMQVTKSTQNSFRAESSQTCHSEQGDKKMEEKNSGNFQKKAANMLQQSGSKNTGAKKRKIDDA

Test [11] has as its target RecQ-like DNA helicase BLM (Homo sapiens) (UniProt P54132). Briefly: qHTS Validation Assay for Inhibitors of Bloom's syndrome helicase (BLM) (AID 2364).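 Note: plate controls were DMSO vehicle for no effect and enzyme-free control for full effect.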 The method in brief: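 Forked 20-bp duplex substrate (200 nM, TAMRA/BHQ-2) plus 2 mM ATP added after 15 min compound preincubation with 50 nM enzyme, pH 8.0, poly(dI-dC) 2.5 ug/ml. Strand separation followed by fluorescence (525/598 nm) over 2 h, normalized to enzyme-free and DMSO controls.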

For test [12], the target named is Alpha-galactosidase A (Homo sapiens) (UniProt P06280). Nature of the test: Counterscreen for Glucocerebrosidase Inhibitors: qHTS Assay for Human alpha-Galactosidase at pH 4.5 (AID 992). Note: 0% is about no effect. The essentials:
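Enzyme at 2 nM final was combined with compound (0.7 nM to 77 uM) and 80 uM 4-methylumbelliferyl alpha-D-galactopyranoside in 50 mM citric acid, 0.005% Tween-20, pH 4.5. After 20 min at room temperature, fluorescence was read (Ex 365/Em 440 nm); AC50 came from Hill fits.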

The target of test [13] is alpha-glucosidase (Oryza sativa, rice) (UniProt Q653V4). Nature of the test: Counterscreen for Glucocerebrosidase Inhibitors: qHTS Assay for Rice alpha-Glucosidase at pH 5.0 (AID 997).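 Note: 0% = full activity with enzyme and -100% = basal without enzyme.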 The method in brief: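 Rice alpha-glucosidase (4 nM final) with 400 uM 4-methylumbelliferyl-alpha-D-glucopyranoside in citrate buffer pH 5.0, 20 min at room temperature, stopped at pH 10; fluorescence 365/440 nm, compounds 0.7 nM–77 uM, AC50 from Hill fits.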

Test [14] has as its target Ferritin light chain (Equus caballus) (UniProt P02791). Briefly: qHTS Validation Assay for Identification of Novel General Anesthetics (AID 2323). Note: % is set by controls: 0 for no effect and ±100 for the full control effect. The essentials: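 Normalized fluorescence response, scaled between free 1-AMA and 1-AMA/apoferritin complex, fitted to a four-parameter Hill equation for concentration-effect values. Binding mix: 10 uM horse-spleen apoferritin, 50% saturated 1-AMA in PBS; read 380/535 nm after 10 min.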

Test [15] can be described thus: qHTS for differential inhibitors of proliferation of Plasmodium falciparum line Dd2 (AID 1882).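 For activity change, negative = inhibition: plate controls were DMSO vehicle for no effect and 0.29 µM artemisinin for full effect.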 Note: nearly all actives have a fitted effect of over 65% in size. Note: potency is the fitted concentration of half-maximal effect. The note with it: Potency: Plasmodium falciparum Dd2 proliferation inhibition. The method in brief: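 Dd2-infected erythrocytes (0.3% parasitemia, 2.5% hematocrit final) incubated with compound 72 h at 37 C, 5% CO2; lysed with saponin/Triton buffer containing SYBR Green I, incubated overnight in the dark, then read by fluorescence (485/535 nm). Normalized to 0.29 uM artemisinin and DMSO.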

Test [16] is described as follows: Cell Viability - LYMP1-002 - Assay at 24 hr (AID 993). Note: potency is the fitted concentration of half-maximal effect. The essentials:
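Human lymphoblastoid LYMP1-002 cells (2500/well) treated 24 h at 37 °C; viability as intracellular ATP by CellTiter-Glo luminescence. Tetraoctylammonium bromide as positive control; AC50 from Hill-equation fits of qHTS concentration-response.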

Test [17] can be described thus: Cell Viability - LYMP1-002 - Assay at 40 hr (AID 994). Note: nearly all actives have a fitted effect of over 60% in size. Note: potency is the fitted concentration of half-maximal effect. The essentials: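 LYMP1-002 human lymphoblastoid cells (2500/well, complete medium) were treated with compounds for 40 hr at 37 C. Intracellular ATP was measured by CellTiter-Glo luminescence, and AC50 values came from Hill-equation fits of concentration-response data; tetraoctylammonium bromide was the positive control.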

Test [18] can be described thus: qHTS Assay for Identification of Small Molecule Inducers of Hypoxia Response (AID 2120; active = well fitted curve in the direction sought with a large enough effect in the signal ratio, with a control signal flat, not every such curve was filed as active; the % refers to the signal ratio; note: 0% is about no effect). The method in brief: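 HRE-bla ME-180 cells in Opti-MEM with 0.5% dialyzed FBS, pre-plated 4-5 h, then compound titration for 17 h at 37 degrees Celsius. CCF4 loaded 2.5 h at room temperature; 460/530 nm ratio gave %Activity and AC50 for induction.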
Where [19] appears, read: measured here: cell count channel max response.
Setting [20] is: measured here: lipid channel max response.

SMILES strings stand for the structures. “And” between values parts separate entries of the source, which are not always exact repeats. Identical values can stand only once. Inconclusive results are not listed. The source made the active and inactive calls. Unless noted, calls come from the whole dose curve; as a rule, active = well fitted curve in the direction sought with a large enough effect; inconclusive = small, poorly fitted or top-dose-only effect, or another doubt; inactive = no such curve, though single readings can be large; an effect the other way counts as inactive or inconclusive.

DNA repair nuclease/redox regulator APEX1 (Homo sapiens), sequence (P27695 whole entry, looked up): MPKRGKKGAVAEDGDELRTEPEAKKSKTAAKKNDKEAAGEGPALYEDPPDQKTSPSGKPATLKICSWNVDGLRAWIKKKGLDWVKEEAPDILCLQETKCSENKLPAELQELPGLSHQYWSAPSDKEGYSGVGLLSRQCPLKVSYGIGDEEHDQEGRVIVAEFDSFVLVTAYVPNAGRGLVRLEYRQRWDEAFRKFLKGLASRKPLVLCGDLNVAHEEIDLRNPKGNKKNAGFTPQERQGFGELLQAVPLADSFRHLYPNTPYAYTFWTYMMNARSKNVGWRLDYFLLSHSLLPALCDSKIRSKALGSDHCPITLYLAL
RecQ-like DNA helicase BLM (Homo sapiens), sequence (P54132 whole entry, looked up): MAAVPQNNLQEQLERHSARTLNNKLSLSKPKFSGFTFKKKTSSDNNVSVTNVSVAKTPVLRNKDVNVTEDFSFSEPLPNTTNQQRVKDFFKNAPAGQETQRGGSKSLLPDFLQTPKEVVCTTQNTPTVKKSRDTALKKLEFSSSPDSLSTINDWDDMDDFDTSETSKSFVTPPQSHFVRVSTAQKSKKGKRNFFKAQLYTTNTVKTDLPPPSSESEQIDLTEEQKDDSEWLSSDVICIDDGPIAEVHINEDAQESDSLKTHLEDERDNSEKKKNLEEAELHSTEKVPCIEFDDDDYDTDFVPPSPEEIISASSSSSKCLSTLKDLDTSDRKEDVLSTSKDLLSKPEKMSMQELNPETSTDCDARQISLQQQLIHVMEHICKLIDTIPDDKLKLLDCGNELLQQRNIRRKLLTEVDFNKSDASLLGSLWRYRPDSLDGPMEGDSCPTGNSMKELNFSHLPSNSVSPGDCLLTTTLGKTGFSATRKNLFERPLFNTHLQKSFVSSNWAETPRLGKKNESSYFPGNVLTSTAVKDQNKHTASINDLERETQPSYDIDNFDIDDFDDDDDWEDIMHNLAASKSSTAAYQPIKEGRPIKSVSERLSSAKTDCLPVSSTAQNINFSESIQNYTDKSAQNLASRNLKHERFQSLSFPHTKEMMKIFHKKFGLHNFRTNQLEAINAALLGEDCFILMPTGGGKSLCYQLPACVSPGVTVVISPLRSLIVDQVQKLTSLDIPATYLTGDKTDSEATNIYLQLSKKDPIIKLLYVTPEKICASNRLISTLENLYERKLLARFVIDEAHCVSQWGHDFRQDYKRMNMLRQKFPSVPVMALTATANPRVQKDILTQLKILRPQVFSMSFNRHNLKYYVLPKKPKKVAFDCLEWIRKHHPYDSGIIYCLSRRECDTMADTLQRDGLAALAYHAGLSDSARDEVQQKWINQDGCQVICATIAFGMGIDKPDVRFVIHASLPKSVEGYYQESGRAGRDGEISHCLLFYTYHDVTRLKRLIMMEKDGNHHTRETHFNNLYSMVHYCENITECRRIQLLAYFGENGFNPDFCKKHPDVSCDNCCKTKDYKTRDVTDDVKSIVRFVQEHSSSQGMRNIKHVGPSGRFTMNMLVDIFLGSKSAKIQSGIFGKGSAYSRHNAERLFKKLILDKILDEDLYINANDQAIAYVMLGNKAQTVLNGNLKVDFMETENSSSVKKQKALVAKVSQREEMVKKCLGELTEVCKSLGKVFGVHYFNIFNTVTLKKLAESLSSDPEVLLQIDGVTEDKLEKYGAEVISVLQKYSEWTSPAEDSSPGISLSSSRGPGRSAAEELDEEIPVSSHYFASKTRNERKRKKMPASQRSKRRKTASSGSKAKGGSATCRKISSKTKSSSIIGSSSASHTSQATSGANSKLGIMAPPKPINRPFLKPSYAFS
Ferritin light chain (Equus caballus), sequence (P02791 2-175 limits assumed): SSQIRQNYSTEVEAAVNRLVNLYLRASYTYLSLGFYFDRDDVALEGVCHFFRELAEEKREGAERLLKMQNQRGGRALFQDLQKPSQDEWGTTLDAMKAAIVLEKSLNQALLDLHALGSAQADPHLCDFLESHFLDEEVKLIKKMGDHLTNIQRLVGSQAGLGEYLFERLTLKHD
Alpha-galactosidase A (Homo sapiens), sequence (P06280 whole entry, looked up): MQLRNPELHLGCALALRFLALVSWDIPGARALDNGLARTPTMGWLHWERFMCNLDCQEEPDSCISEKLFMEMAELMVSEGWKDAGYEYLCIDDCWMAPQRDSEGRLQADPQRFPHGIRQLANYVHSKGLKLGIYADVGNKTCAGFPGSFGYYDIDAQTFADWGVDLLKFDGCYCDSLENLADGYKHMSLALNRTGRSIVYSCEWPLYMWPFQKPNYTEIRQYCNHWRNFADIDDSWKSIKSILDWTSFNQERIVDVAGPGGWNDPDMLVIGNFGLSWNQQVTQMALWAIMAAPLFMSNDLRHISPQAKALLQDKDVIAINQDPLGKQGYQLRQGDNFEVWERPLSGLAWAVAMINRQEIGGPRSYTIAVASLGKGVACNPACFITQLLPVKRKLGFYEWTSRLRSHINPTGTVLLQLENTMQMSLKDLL

On to `Cc1cccc(C)c1OCC(C)N` (stereo unspecified), for which the activity change, negative = inhibition in [1] (at 57.5 µM (top of the series)) is 1.76% (inactive) and 1.1% (inactive). Moreover, the max response was 8.91% and -0.493% in [1] (setting [19]); 19.3% and 0.0191% in test [1] (setting [20]). Besides, the compound was classed as inactive in test [2], in test [3] and in test [10]. For the same compound, the Potency in test [4] was 12.6 µM (active); in test [5], 12.6 µM (active); in test [8], 7.94 µM (active). The Potency entry in [6], in test [7], in test [9] and in [11] was “inactive” each time.
In the case of `CC(C)NCC(O)COc1cccc2[nH]ccc12` (stereo unspecified), the outcome in test [12], in [13], in test [2], in test [14] and in test [10] was inactive. Moreover, in [1] (at 57.5 µM (top of the series)), the activity change, negative = inhibition was 10.5% (inactive). In addition, the max response in test [1] (setting [19]) is -0.51%; in test [1] (setting [20]), 13.4%.
In the case of `COC(=O)[C@@H]1[C@H]2C[C@H]3c4[nH]c5ccccc5c4CCN3C[C@@H]2CC[C@@H]1O`, the outcome in [2], in test [3], in [14] and in test [10] was inactive. Besides, the Potency result in [15] and in test [11] was “inactive” throughout.
Regarding `O=C(O)c1cc(O)c2c(c1)C(=O)c1cccc(O)c1C2=O`, the Potency entry in [16] and in [17] was “inactive” each time. Also, the activity change, negative = inhibition in test [1] (at 57.5 µM (top of the series)) was 8.11% (inactive). Besides, the max response was 13.4% in [1] (setting [19]) and 21.8% in test [1] (setting [20]). The outcome in [18] was inactive.
Consider `CC/C(=C(\c1ccccc1)c1ccc(OCCN(C)C)cc1)c1ccccc1`, for which the call in test [12], in [13], in [2], in test [14] and in test [10] was inactive. The Potency in test [16] is 50.1 µM (active); in [17] it was 50.1 µM (active); in test [4] it was 8.91 µM (active); in test [5] it was 12.6 µM (active); in [6], 11.2 µM (active); in test [7] it was 11.2 µM (active). The Potency was 11.2 µM (active) in test [15], 7.94 µM (active) in [8] and 11.2 µM (active) in test [9]. Also, the activity change, negative = inhibition in test [1] (at 57.5 µM (top of the series)) was 6.58% (inactive). The results for the max response in [1] (setting [19]) and in test [1] (setting [20]) were 6.28% and 15.3%, respectively.
For `O=c1cc(-c2ccc(O)cc2)oc2cc(O)cc(O)c12`, the compound was called inactive in test [12], in test [13] and in test [10]. Besides, in test [1] (at 57.5 µM (top of the series)), the activity change, negative = inhibition was 5.85% (inactive) and 0.858% (inactive) and 6.23% (inactive). Also, the max response was -3.26% and -4.54% and 14.7% in test [1] (setting [19]); 4.46% and -2.56% and 22.7% in test [1] (setting [20]). In addition, the Potency is 11.2 µM (active) in [4]; 14.1 µM (active) in [5]; 12.6 µM (active) in test [6]; 10 µM (active) in [8]; 11.2 µM (active) in test [9]. Besides, the Potency entry in test [15] and in test [11] was “inactive” throughout.
For `COc1cccc(-c2cc(=O)c3ccccc3o2)c1N`, the compound was classed as inactive in test [12], in test [13], in [2], in [3], in [14] and in [10]. Also, the activity change, negative = inhibition in test [1] (at 57.5 µM (top of the series)) was 1.98% (inactive). Besides, the results for the max response in [1] (setting [19]) and in test [1] (setting [20]) were 13.8% and 15.5%, respectively. Also, in [15], the Potency entry is “inactive”. Also, in test [8], the Potency was 12.6 µM (active).
Consider `O=C(O)CCc1nc(-c2ccccc2)c(-c2ccccc2)o1`, for which the compound was called inactive in test [12], in [13], in [2], in [3], in test [14] and in test [10]. In test [1] (at 25.7 µM (top of the series)), the activity change, negative = inhibition was 0.686% (inactive). In addition, the max response in test [1] (setting [19]) turned out to be 0.745%; in test [1] (setting [20]), 2.18%. The Potency entry in test [11] was “inactive”.
With `CC(C)OC(=O)C(C)(C)Oc1ccc(C(=O)c2ccc(Cl)cc2)cc1`, the compound was classed as inactive in test [12], in test [13], in test [2] and in [10]. Moreover, the activity change, negative = inhibition in [1] (at 25.7 µM (top of the series)) was -4.12% (inactive). Besides, the results for the max response in test [1] (setting [19]) and in test [1] (setting [20]) were -11.4% and -14.8%, respectively.
`C[N+](C)(C)CCCCCC[N+](C)(C)C`: the outcome in test [12], in test [13], in test [2], in test [3], in test [14] and in [10] was inactive. Besides, the activity change, negative = inhibition in [1] (at 25.7 µM (top of the series)) is -1.97% (inactive); in test [1] (at 57.5 µM (top of the series)), 11.8% (inactive) and 0.867% (inactive) and 2.49% (inactive). In addition, the Potency entry in test [4], in test [5], in test [6], in [7], in [15] and in test [8] was “inactive” each time. The Potency entry in test [9] and in [11] was “inactive” each time.
On to `O=c1[nH]cnc2c1ncn2[C@H]1CC[C@@H](CO)O1`, for which the Potency result in test [16] and in test [17] was “inactive” in each case. The call in test [18] was inactive.
Regarding `CCN(CC)C(=O)c1ccc(O)c(OC)c1`, the call in test [12], in [13], in test [2], in test [3], in test [14] and in [10] was inactive. For the same compound, the activity change, negative = inhibition in [1] (at 25.7 µM (top of the series)) is 0.695% (inactive). Also, the figures for the max response in test [1] (setting [19]) and in [1] (setting [20]) were 14.3% and 14.5%, respectively. Also, the Potency result in [4], in [5], in test [6], in test [7], in test [15] and in test [8] was “inactive” each time. The Potency result in test [9] was “inactive”.

For the origin of these results see PubChem BioAssay (NCATS).
